TGFb inhibitor: inhibitors of TGF-b signaling; HepG2 CAGA-GFP TGF-b/SMAD3 reporter, GFP fluorescence, 18 h; TGF-beta stimulated, 500 pg/mL final; Potency, µM (highest dose often 46.1 µM), for the others: top-dose activity, negative = inhibition, actives largely listed as inhibitors; actives 1.2% (n = 410,000); AID 588855; note: potency is the fitted concentration of half-maximal effect; % is set by controls: 0 for no effect and ±100 for the full control effect; nearly all actives have a fitted effect of over 65% in size
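Read-out: total well GFP (ex488/em500-530) summed from mean per-cell fluorescence. Cells: HEPG2 CAGA-GFP, 1% FBS DMEM, 18 h at 37 degrees C with 500 pg/mL final TGF-beta. Unstimulated wells served as the full-inhibition control; stimulated DMSO wells = 0%.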
TDP1 cell noCPT: qHTS for Inhibitors of human tyrosyl-DNA phosphodiesterase 1 (TDP1): qHTS in cells in absence of CPT; DT40 Tdp1-/- hTDP1 cells, no CPT, ATP luminescence, 48 h; Potency, µM (doses to about 46.2 µM), for the others: at the top dose activity change, negative = growth inhibition, actives largely listed as inhibitors; actives 15% (n = 420,000); AID 686978, 2013; note: potency is the fitted concentration of half-maximal effect; % is set by controls: 0 for no effect and ±100 for the full control effect; nearly all actives have a fitted effect of over 55% in size
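Chicken DT40 Tdp1-/- cells complemented with human TDP1, screened without camptothecin (DMSO vehicle only), 400 cells/well. Compounds pin-transferred, cells incubated at 37 °C for at least 48 hr. Growth read as ATP-dependent luminescence (CellTiter-Glo, 30 min at RT).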
TDP1 block: blocks human tyrosyl-DNA phosphodiesterase 1. recombinant TDP1, AlphaScreen DNA substrate cleavage. actives 0.28% (n = 350,000). Q9NUW8. Potency, µM (highest dose often 130 µM), without a hit: at the top dose activity change, negative = inhibition, most hits filed as inhibitors; note: potency is the fitted concentration of half-maximal effect; % is set by controls: 0 for no effect and ±100 for the full control effect; nearly all actives have a fitted effect of over 40% in size
Target sequence (Q9NUW8 whole entry, looked up): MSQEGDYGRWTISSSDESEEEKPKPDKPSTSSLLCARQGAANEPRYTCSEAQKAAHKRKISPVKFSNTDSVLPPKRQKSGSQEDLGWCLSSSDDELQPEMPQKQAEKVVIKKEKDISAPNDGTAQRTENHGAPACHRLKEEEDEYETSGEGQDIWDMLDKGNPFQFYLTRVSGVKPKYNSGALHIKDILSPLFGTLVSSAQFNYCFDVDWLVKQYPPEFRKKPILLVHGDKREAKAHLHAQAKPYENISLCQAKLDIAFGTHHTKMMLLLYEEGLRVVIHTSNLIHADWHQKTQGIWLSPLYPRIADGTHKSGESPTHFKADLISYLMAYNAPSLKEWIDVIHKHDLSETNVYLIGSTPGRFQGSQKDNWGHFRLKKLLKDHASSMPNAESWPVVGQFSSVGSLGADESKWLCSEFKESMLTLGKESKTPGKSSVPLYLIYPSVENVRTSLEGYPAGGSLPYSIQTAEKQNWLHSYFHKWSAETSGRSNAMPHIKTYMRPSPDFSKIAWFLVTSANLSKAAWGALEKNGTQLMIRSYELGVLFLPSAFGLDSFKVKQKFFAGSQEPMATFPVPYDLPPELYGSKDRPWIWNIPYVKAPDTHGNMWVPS
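Steps: enzyme plus compound, 15 min RT; add biotin/phosphotyrosine-FITC oligonucleotide (15 nM final), react 5 min; add donor/acceptor beads (10 ug/ml final), 10 min; read AlphaScreen. Tdp1 at 1 nM final.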
HepG2 tox: HepG2 cytotoxicity, counter-screen for TGF-b inhibitors | HepG2 CAGA-GFP viability, ATP luminescence, 18 h | Potency, µM (doses to about 46.1 µM), for inactives: top-dose activity change, negative = cytotoxicity, actives largely listed as cytotoxic | actives 0.76% (n = 410,000) | AID 588856; note: potency is the fitted concentration of half-maximal effect
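HepG2 CAGA-GFP cells (1000/well, DMEM with 1% FBS) received compound, then TGF-beta at 500 pg/mL final, and were incubated 18 hours at 37 degrees C. Viability was read by CellTiter-Glo luminescence. Media-only wells were set as complete cell-killing and DMSO as no toxicity.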
DT40 TDP1 CPT: growth inhibition of DT40 Tdp1-/-;hTDP1 cells with camptothecin (screen for TDP1 inhibitors). chicken DT40 Tdp1-/-;hTDP1 cells + 20 nM CPT, ATP luminescence, 48 h. Potency, µM (highest dose often 46.2 µM), for inactives: at the highest dose activity change, negative = growth inhibition, actives largely listed as inhibitors. actives 12% (n = 420,000). AID 686979; note: potency is the fitted concentration of half-maximal effect; % is set by controls: 0 for no effect and ±100 for the full control effect; nearly all actives have a fitted effect of over 55% in size
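Cell growth measured by CellTiter-Glo luminescence after a minimum 48 h, 37 C compound exposure with 20 nM CPT in Tdp1-knockout DT40 cells stably expressing hTDP1, seeded 400/well; qHTS titration format.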
IL1B secr inh: blocks inflammasome-driven IL-1 beta release; actives 4.7% (n = 360,000); THP-1 LPS/ATP IL-1B secretion, AlphaLISA, 16 h; active compounds read low; activity change, % at 57.5 µM; AID 743279; in the data active = activity change below about -50%; inconclusive = mostly about -30% to -49%; note: % is set by controls: 0 for no effect and ±100 for the full control effect
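THP-1 cells pretreated 1 hr with compounds (up to 57.5 uM final), then stimulated with LPS (250 ng/mL final) plus ATP (1.25 mM final); secreted IL-1B measured by AlphaLISA after 16 hr, decreased signal indicating inhibition.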
Active calls of the source: *; ? = inconclusive; · = no result shown; [ ] = remark or other dose. Rows were chosen to be rich in hits. Some 18% of all compounds tested hit in one or more screens of this group. Unless noted, calls come from the whole dose curve; as a rule, active = well fitted curve in the direction sought with a large enough effect; inconclusive = small, poorly fitted or top-dose-only effect, or another doubt; inactive = no such curve, though single readings can be large; an effect the other way counts as inactive or inconclusive.

SMILES | TGFb inhibitor | TDP1 cell noCPT | TDP1 block | HepG2 tox | DT40 TDP1 CPT | IL1B secr inh
CCc1cc(=O)oc2cc(C)c(CN3CCCCC3)c(O)c12 | ? | -24% | · | -16% | -18% | 39
CCOc1ccc(C(=O)NCC(c2ccc(Cl)cc2)N2CCCCC2)cc1 (configuration not stated) | -27% | 9.2µM* | 4% | -30% | 7.3µM* | ·
C/C(=N\NC(=O)c1nnn(-c2nonc2N)c1COc1ccc(F)cc1)c1ccc(Cl)cc1 | 21% | -28% | -3% | 3% | 5% | 2
COc1cccc(CNC(=O)CCC2CCCN(C(=O)c3cccnc3SC)C2)c1 (configuration not stated) | ? | ? | 3% | -33% | ? | 14
O=C(Nc1ccc2c(c1)nc1n2CCN(Cc2ccccc2)C1)c1cccs1 | -10% | 18µM* | 7% | -32% | ? | -94*
CN(C)c1ccc(/C=C/C(=O)c2ccccc2)cc1[N+](=O)[O-] | -14% | -29% | -3% | -26% | 2% | -2
COc1ccc(CNC(=O)C2(C)Cc3c(-c4ccccc4)ccnc3O2)cc1OC (configuration not stated) | 8% | ? | · | -12% | ? | 23
C#CCN1C(=O)S/C(=C\c2ccc(-c3ccc(Cl)c(C(=O)O)c3)o2)C1=O | 2% | -29% | · | -3% | -29% | -3
CCc1ccccc1N1CC(C(=O)Nc2cc(S(=O)(=O)N3CCCC3)ccc2Cl)CC1=O (configuration not stated) | -26% | 15µM* | -6%[56.1 µM] | 11% | ? | 15
O=C(Nc1nnc([C@@H]2C[C@H](O)[C@@H](CO)O2)s1)c1cccc(Cl)c1 | -18% | 0% | · | -17% | 7% | 9
COc1ccc([C@H]2C[C@H](O)[C@@H](n3cc(-c4ccc(F)cc4)nn3)CN2Cc2cccs2)cc1 | ? | 5.2µM* | · | -103% | 5.2µM* | -61*
CCCCn1c(SCC(=O)NC2CCS(=O)(=O)C2)nc2cc(S(N)(=O)=O)ccc21 (configuration not stated) | -13% | -4% | -1% | -16% | -12% | 12
COc1ccc(N2CCN(CCNC(=O)Nc3ccc(C)c(Cl)c3)CC2)cc1 | -7% | 16µM* | · | -35% | 23µM* | -30
Cc1ccc(NC(=O)CSc2ncccc2C(=O)Oc2cccc([N+](=O)[O-])c2)cc1Cl | -5% | ? | -1% | 16% | ? | 11
Cc1nc2ccc(NC(=S)N3CCOCC3)cc2nc1C | 0% | -5% | 3% | 22% | -10% | -9
O=C(Nc1cccc(C(F)(F)F)c1)c1ccc(F)c(S(=O)(=O)N2CCc3ccccc3C2)c1 | 11µM* | 13µM* | 5% | -33% | 15µM* | ·
CCOC(=O)C1(C)CCN1C(=O)c1cccc(C#N)c1 (configuration not stated) | -2% | -1% | · | 22% | ? | 7
Cc1cc(C)cc(N2C(N)=NC(N)=NC2c2ccccc2F)c1 (configuration not stated) | 1% | 0.65µM* | · | -32% | ? | -28
Cc1cccc(C(=O)Nc2ccc(C(=O)/C=C/c3cccnc3)cc2)c1 | 1.4µM* | 4.6µM* | 2% | -60% | 5.2µM* | -78*
CCS(=O)(=O)Nc1ccc2[nH]c(=O)[nH]c2c1 | 21% | 2% | -7% | 4% | 5% | -10
COc1ccccc1N1CCN(C(=S)NC(=O)c2ccc([N+](=O)[O-])cc2)CC1 | -24% | 21µM* | · | -23% | 21µM* | -4
Cc1[nH]c(C)c(S(=O)(=O)N2CCN(c3cccc(Cl)c3)CC2)c1C(=O)N1CCCCC1 | -10% | 21µM* | 7% | -28% | 21µM* | -3
COC(=O)Nc1sc2c(c1C(N)=O)CCC(C)C2 (configuration not stated) | -12% | -3% | 0% | 5% | -4% | -2
O=C(NC(=S)Nc1ccccc1O)c1ccc(Cl)cc1Cl | ? | 29µM* | 2% | -45% | 18µM* | -78*
O=C(Cn1cc(COc2ccc3ccccc3c2)nn1)NS(=O)(=O)c1cccc(OC(F)F)c1 | 1% | 8% | · | 5% | 14% | 23
SMILES | TGFb inhibitor | TDP1 cell noCPT | TDP1 block | HepG2 tox | DT40 TDP1 CPT | IL1B secr inh
CCCCNC(=O)CCCn1c(=O)c2ccccc2n(Cc2cccc(Cl)c2)c1=O | ? | 23µM* | -3% | -9% | 23µM* | ·
Cc1cc(C)n2c(Br)c(CSc3nc4ccccc4s3)nc2n1 | 0% | 18µM* | 0% | -26% | -26% | -5
CC(C)CNC(=O)c1ccc(NC(=O)c2ccccc2[N+](=O)[O-])cc1 | -4% | -11% | -1% | 2% | 1% | -22
COc1cc2c(cc1OC)CN(Cc1ccc(OC)c(C)c1OC)CC2 | 5% | 21µM* | -3% | -20% | 29µM* | -12
O=C(Nc1ccccc1N1CCCC1)c1ccccc1Cl | 0% | ? | 6% | -12% | 11% | -11
CC(OCC(O)CN(C)Cc1nc2ccccc2c(=O)[nH]1)c1ccc(Cl)cc1 (configuration not stated) | 5% | ? | 7% | -13% | 18µM* | ?
O=C(Nc1cccc2cccnc12)C(Cl)(Cl)Cl | 6% | · | -13% | 2% | · | ·
CCOc1ccc(NC(=O)c2ccc(OC)cc2)cc1 | 0% | -8% | 9% | 5% | -9% | -8
Cc1ccc(CNc2ncnc3sc(C(=O)N4CCCC(C(N)=O)C4)c(C)c23)o1 (configuration not stated) | · | -21% | · | · | -12%[9.04 µM] | ·
CC(c1ccncn1)N(C)Cc1nc(Cc2ccccc2F)no1 (configuration not stated) | -2% | 0% | -4% | 1% | 5% | 16
CSc1nnnn1-c1ccc(Cl)cc1 | 11% | 3% | 5% | 7% | 8% | 5
C=C1CCC2[C@](C)(CO)C(O)CC[C@]2(C)C1C/C=C1/C(=O)OCC1O (some centres not stated) | · | · | 9%[56.1 µM] | · | · | ·

Assay outcomes from PubChem.
